The record followed here is PubChem BioAssay (NCATS).

The nature of experiment [1]: qHTS of Trypanosoma Brucei Inhibitors: LOPAC Validation (AID 624147). The method in brief:
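Luminescence from Kinase-Glo Plus, added after a 45-minute room-temperature reaction, served as the end-point read-out. The enzyme and substrate were preincubated with compound before ADP (130 uM final) initiated turnover. Concentration-effect curves came from normalized qHTS data.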

Experiment [2] has as its target Glucagon-like peptide 1 receptor (Homo sapiens) (UniProt P43220). Nature of the experiment: qHTS of GLP-1 Receptor Agonists: LOPAC Validation (AID 624148).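 Also: higher luminescence signal means agonism.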 The method in brief:
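HEK293 cells stably co-expressing GLP-1R and a cAMP-responsive luciferase reporter, plated 12 hours before compound, then incubated 4-6 hr at 37 deg C. Luminescence read 12 min after detection reagent.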

Experiment [3] in a line: HTS Assay for Allosteric Antagonists of the Human D2 Dopamine Receptor: Hit Validation in HTRF (AID 624455). Also: potency is read from the fitted curve at half-maximal effect.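 Also: stable D1 dopamine receptor cell line scored for blocking the D1 response.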 The essentials: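 Inhibition of the D1-mediated response is measured by HTRF in cells that stably express the D1 dopamine receptor. Compounds reaching this step are hits from calcium-flux antagonism testing at EC80 dopamine in inducible Hek293 Trex D2 cells.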
For experiment [4], the target named is Glutaminase kidney isoform, mitochondrial (Homo sapiens) (UniProt O94925). In words: qHTS for Inhibitors of Glutaminase (GLS): LOPAC Validation (AID 624146). Also: nearly all actives have a fitted effect of over 60% in size. Also: potency is read from the fitted curve at half-maximal effect. The essentials:
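Coupled fluorescence readout: glutamate oxidase/HRP/Amplex Red detect glutamate formed by hKGA from L-glutamine (1 mM solution added). Buffer 45 mM KH2PO4 pH 8.2, 0.02% Tween-20; reads at t0 and 30 min RT.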

Experiment [5] is described as follows: qHTS of Nrf2 Activators: LOPAC Validation (AID 624149). The method in brief: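 Cells (AREc32_Fluc) are plated at 1000 per well in OPTI-MEM containing 5% FBS and left overnight. Compounds are pinned in and incubated 24 hr at 37 deg C, and firefly luciferase is detected with Steady-Glo.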
The nature of experiment [6]: Cytotoxicity counterscreen for NFkB agonists and antagonists (AID 624476).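 Also: potency is read from the fitted curve at half-maximal effect; cells exposed to compound for 48 hours.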
A short description of experiment [7]: qHTS Assay for Identification of Small Molecule Agonists for NFkB Signaling Pathway. (AID 624478).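 Also: compounds tested together with TNF alpha at its EC50 of 10 pM.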 The essentials:
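Activators were sought in reporter cells stimulated at the TNF alpha EC50 (10 pM final). Compound and cytokine were co-incubated 5 hours at 37 C before beta-lactamase substrate detection by dual-emission fluorescence.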

The nature of experiment [8]: Cell Proliferation Assay against the TMD8 Cell Line (AID 651645).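 Also: cells exposed to compound for 48 h before reading.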 The following applies: TMD8 DLBCL cell line proliferation/viability; at 46.1 µM (top of the series). The essentials: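 Luminescent ATP read-out (CellTiter-Glo, 15 min RT) after 48 h compound exposure of log-growing TMD8 cells at 37C; percent activity scaled between DMSO as 100% and 9.2 uM bortezomib final as 0%.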

Each structure is given as a SMILES string. Inconclusive results are not listed. Where a call stands in place of a potency, no number is given. Active and inactive are the calls of the source. Calls follow the shape of the dose curve; as a rule, active = well fitted curve in the direction sought with a large enough effect; inconclusive = small, poorly fitted or top-dose-only effect, or another doubt; inactive = no such curve, though single readings can be large; an effect the other way counts as inactive or inconclusive.

Glutaminase kidney isoform, mitochondrial (Homo sapiens), sequence (O94925 whole entry, looked up, canonical isoform): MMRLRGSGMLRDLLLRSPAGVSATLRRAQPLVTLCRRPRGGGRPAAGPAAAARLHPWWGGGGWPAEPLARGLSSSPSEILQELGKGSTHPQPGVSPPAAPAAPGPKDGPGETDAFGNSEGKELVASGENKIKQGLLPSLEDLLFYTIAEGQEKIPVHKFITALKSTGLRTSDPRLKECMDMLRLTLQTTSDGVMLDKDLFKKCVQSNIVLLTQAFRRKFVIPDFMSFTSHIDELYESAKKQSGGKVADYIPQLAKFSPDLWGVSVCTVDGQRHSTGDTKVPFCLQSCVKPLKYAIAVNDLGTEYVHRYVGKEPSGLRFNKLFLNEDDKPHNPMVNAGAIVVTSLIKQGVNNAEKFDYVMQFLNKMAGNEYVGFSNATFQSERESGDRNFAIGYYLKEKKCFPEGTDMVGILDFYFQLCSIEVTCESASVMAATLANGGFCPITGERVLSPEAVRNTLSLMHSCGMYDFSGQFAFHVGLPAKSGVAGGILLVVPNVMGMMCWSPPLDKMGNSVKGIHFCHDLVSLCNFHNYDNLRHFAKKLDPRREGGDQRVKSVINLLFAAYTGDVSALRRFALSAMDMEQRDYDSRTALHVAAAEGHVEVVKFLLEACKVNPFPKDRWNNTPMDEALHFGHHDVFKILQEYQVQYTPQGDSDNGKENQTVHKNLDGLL
Glucagon-like peptide 1 receptor (Homo sapiens), sequence (P43220 whole entry, looked up): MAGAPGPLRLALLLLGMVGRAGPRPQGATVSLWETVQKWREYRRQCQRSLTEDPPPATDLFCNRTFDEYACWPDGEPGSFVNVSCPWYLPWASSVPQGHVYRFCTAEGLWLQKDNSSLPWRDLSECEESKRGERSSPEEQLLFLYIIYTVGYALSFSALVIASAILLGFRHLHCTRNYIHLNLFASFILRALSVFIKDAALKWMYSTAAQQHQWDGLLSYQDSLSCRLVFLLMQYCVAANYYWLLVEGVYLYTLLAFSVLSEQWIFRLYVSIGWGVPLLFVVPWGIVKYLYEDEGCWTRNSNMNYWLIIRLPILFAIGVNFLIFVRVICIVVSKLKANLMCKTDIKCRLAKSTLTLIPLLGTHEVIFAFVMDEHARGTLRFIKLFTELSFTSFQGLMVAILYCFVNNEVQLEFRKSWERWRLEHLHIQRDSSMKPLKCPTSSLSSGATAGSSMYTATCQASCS

As to `CCOC(=O)N1CCN(/[N+]([O-])=N/Oc2ccc([N+](=O)[O-])cc2[N+](=O)[O-])CC1`, the Potency result in experiment [1] and in experiment [3] was “inactive” each time. Also, in experiment [2], the result was inactive.
In the case of `O=C1C(SCCO)=C(SCCO)C(=O)c2ccccc21`, in experiment [4], the Potency is 10 µM (active). In addition, the compound was called inactive in experiment [2]. The Potency result in experiment [3] was “inactive”.
In the case of `CC(=O)/C=C1\C(=O)N(C)c2ccccc21`, the Potency result in experiment [1] and in experiment [3] was “inactive” in each case. Besides, in experiment [2], the compound was classed as inactive.
For the compound `CCNC(=O)[C@H]1O[C@@H](n2cnc3c(N)nc(NCCc4ccc(CCC(=O)O)cc4)nc32)[C@H](O)[C@@H]1O`, the Potency result in experiment [1] is “inactive”. Also, the compound was classed as inactive in experiment [2] and in experiment [5]. For the same compound, in experiment [3], the Potency is 5.17 µM (active).
On to `N#C/C(=C\c1ccc(O)c(O)c1)C(=O)c1ccc(O)c(O)c1`, for which the Potency entry in experiment [1] and in experiment [3] was “inactive” each time. The call in experiment [2] and in experiment [5] was inactive.
For the compound `O=C(O)CC1CCCc2ccccc2C1O` (stereo not given), the Potency result in experiment [1] and in experiment [3] was “inactive” in each case. In addition, the compound was classed as inactive in experiment [2].
For `CCCCCCCCCCCCCCCCCC(=O)NCC(COP(=O)([O-])OCC[N+](C)(C)C)OCC` (stereo not given), the Potency result in experiment [1] and in experiment [3] was “inactive” throughout. The compound was called inactive in experiment [2].
`C=C[C@@H]1CN2CC[C@@H]1C[C@H]2[C@H](O)c1ccnc2ccc(OC)cc12`: the Potency result in experiment [4], in experiment [1] and in experiment [3] was “inactive” in each case.
In the case of `N#C/C(=C\c1ccc(O)c(O)c1)C(=O)NCCCc1ccccc1`, the Potency result in experiment [1] and in experiment [3] was “inactive” in each case. Besides, in experiment [2], the result was inactive.
Consider `O=C1NC(=O)/C(=C/c2ccc(-c3ccc(F)cc3O)o2)S1`, for which the Potency result in experiment [1] and in experiment [3] was “inactive” in each case. For the same compound, the call in experiment [2] was inactive.
As for `CCCCCCCC/C=C\CCCCCCCC(=O)NCCO`, the Potency result in experiment [1] and in experiment [3] was “inactive” throughout. Also, the compound was called inactive in experiment [5].
As to `N.N.O=C(O)C1(C(=O)O)CCC1.[Pt]`, the Potency entry in experiment [4] was “inactive”. Further, the result in experiment [2] and in experiment [5] was inactive.
In the case of `Cc1ccc(S(=O)(=O)/C=C/C#N)cc1`, the Potency in experiment [4] is 12.6 µM (active). The Potency entry in experiment [3] is “inactive”.
As to `CC(C)(C)c1ccc(S(=O)(=O)/C=C/C#N)cc1`, in experiment [4], the Potency was 7.08 µM (active). In addition, the compound was called inactive in experiment [2].
With `O=C(/C=C/c1ccc(O)cc1)c1ccc(O)cc1O`, the Potency in experiment [4] is 10 µM (active). For the same compound, the Potency result in experiment [1] and in experiment [3] was “inactive” each time.
As to `CC(C)ON([C@@H](C(=O)NO)C(C)C)S(=O)(=O)c1ccc(-c2ccccc2)cc1`, the Potency result in experiment [1] and in experiment [3] was “inactive” each time. The result in experiment [2] and in experiment [5] was inactive.
`N#C/C(=C\c1ccc(-c2cc(Cl)ccc2Cl)o1)C(=O)Nc1cccc2ncccc12`: the Potency result in experiment [1] and in experiment [3] was “inactive” throughout. Moreover, the result in experiment [2] and in experiment [5] was inactive.
Regarding `CN1CCc2cccc3c2C1Cc1ccc(O)c(O)c1-3` (stereo not given), the Potency in experiment [4] was 4.47 µM (active). In addition, the call in experiment [2] and in experiment [5] was inactive.
As for `CN1CCc2cc(O)c(O)cc2C(c2ccccc2)C1` (stereo not given), the Potency result in experiment [1] was “inactive”. Moreover, the result in experiment [2] and in experiment [5] was inactive.
For `C=CCc1cccc(/C=N/NC(=O)CN2CCN(Cc3ccccc3)CC2)c1O`, the Potency in experiment [6] was 16.6 µM (active). For the same compound, in experiment [7], the call was inactive. Moreover, the viability (% of control) in experiment [8] amounted to 11.3%.
Consider `CC(C)NCC(O)COc1cccc2ccccc12` (stereo not given), for which the Potency result in experiment [4] and in experiment [3] was “inactive” each time. Besides, in experiment [5], the compound was classed as inactive.
In the case of `COc1cc(OC)c(/C=C2/C(=O)Nc3ccccc32)c(OC)c1`, the Potency result in experiment [1] and in experiment [3] was “inactive” in each case. Further, the result in experiment [2] and in experiment [5] was inactive.
For `CC1OC1P(=O)(O)O` (stereo not given), the Potency entry in experiment [1] and in experiment [3] was “inactive” throughout. Also, the compound was classed as inactive in experiment [5].
For `Oc1ccc(C2CNCc3sccc32)cc1O` (stereo not given), the Potency result in experiment [1] was “inactive”. Also, the compound was classed as inactive in experiment [2] and in experiment [5]. Further, the Potency in experiment [3] was 0.146 µM (active).
On to `O=C1NC(O)=NC1(c1ccccc1)c1ccccc1`, for which the Potency entry in experiment [3] is “inactive”.
`COc1ccccc1N1CCN(CCCCNS(=O)(=O)c2cccc3c(N(C)C)cccc23)CC1`: the Potency entry in experiment [1] and in experiment [3] was “inactive” in each case. In addition, the call in experiment [2] and in experiment [5] was inactive.
As for `C[N+](C)(C)CC(=O)[O-]`, the Potency result in experiment [1] is “inactive”.
For `OCC1O[C@H]([S-])[C@H](O)[C@@H](O)[C@@H]1O.[Au+]` (stereo not given in full), the Potency result in experiment [4] and in experiment [3] was “inactive” throughout. Also, the compound was classed as inactive in experiment [2].
`O=C1NC(=O)/C(=C/c2ccc3nccnc3c2)S1`: the Potency entry in experiment [4], in experiment [1] and in experiment [3] was “inactive” throughout.
`O=C(Nc1cccc(C(=O)Nc2ccc(S(=O)(=O)O)c3cc(S(=O)(=O)O)cc(S(=O)(=O)O)c23)c1)Nc1cccc(C(=O)Nc2ccc(S(=O)(=O)O)c3cc(S(=O)(=O)O)cc(S(=O)(=O)O)c23)c1`: in experiment [5], the outcome was inactive. The Potency entry in experiment [3] is “inactive”.
